Assay outcomes from PubChem BioAssay.
NS1 inh: qHTS Assay for Inhibitors of Influenza NS1 Protein Function; Potency, µM (titrated, usually from 46.1 µM), without a hit: at the highest dose activity, positive = more growth; 270,000 tested, 0.4% active; AID 2326, 2010; calls by dose curve; note: actives are rising curves; nearly all actives have a fitted effect of over 50% in size
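Growth recovery, yeast-based: influenza A NS1 expressed in S. cerevisiae causes slow growth, and suppressors are detected by OD600. The parent strain without NS1 is used as positive control.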
Pf growth 48h: Primary qHTS for delayed death inhibitors of the malarial parasite plastid, 48 hour incubation; 310,000 tested, 5.9% active; Potency, µM (titrated, usually from 28.7 µM), for inactives: at the top dose activity change, negative = inhibition, actives largely listed as inhibitors; P. falciparum luciferase growth in erythrocytes, 48 h; note: % is set by controls: 0 for no effect and ±100 for the full control effect
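Growth was read as firefly luciferase luminescence after a 48 h, 37 C, 5% CO2 exposure of compounds to reporter-bearing P. falciparum cultures (0.1% parasitemia, 2% hematocrit final) in Albumax-supplemented RPMI 1640.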
AMA1 RON2 block: qHTS for Inhibitors of AMA1-RON; Towards Development of Antimalarial Drug Lead: Primary Screen. Plasmodium falciparum AMA1 (3D7) - RON2 peptide interaction. Potency, µM (top dose mostly 58.2 µM), for the others: top-dose activity change, negative = inhibition, hits mostly inhibitors. AID 720542, 2013. AlphaScreen AMA1-biotinylated RON2 peptide binding. 360,000 tested, 0.2% active;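 note: 0% = vehicle wells and -100% = peptide control; nearly all actives have a fitted effect of over 45% in size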
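AMA1 (3D7) with his tag at 25 nM final met compounds first, then biotinylated RON2 peptide at 25 nM; detection used donor plus acceptor beads, 10 µg/mL apiece, read by AlphaScreen after 30 min at room temperature.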
SARS PLP yeast: qHTS of Yeast-based Assay for SARS-CoV PLP; S. cerevisiae expressing SARS-CoV PLpro, growth rescue; Potency, µM (doses to about 32.9 µM), without a hit: at the top dose activity, positive = growth rescue, actives largely listed as activators; 330,000 tested, 0.19% active; AID 485353, 2010; calls by dose curve; note: 0% is about no effect; nearly all actives have a fitted effect of over 55% in size
Pf growth 96h: Primary qHTS for delayed death inhibitors of the malarial parasite plastid, 96 hour incubation; P. falciparum luciferase reporter growth, 96 h; Potency, µM (highest dose often 28.7 µM), for the others: top-dose activity change, negative = inhibition, usual class: inhibitors; 320,000 tested, 6.9% active; note: % is set by controls: 0 for no effect and ±100 for the full control effect
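Parasite growth measured via integrated firefly luciferase reporter in P. falciparum. Infected erythrocytes at 2% hematocrit, 0.05% parasitemia final were treated 96 hours at 37 C under 5% CO2, and luminescence was read.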
HCV inhibitor: qHTS Assay for Inhibitors of Hepatitis C Virus (HCV); Huh7.5.1 HCVcc-Cre infection, luciferase reporter, 44 h; Potency, µM (doses to about 41.8 µM), for the others: at the top dose activity change, negative = inhibition, actives largely listed as inhibitors; 340,000 tested, 3.4% active; AID 651820, 2012; note: % is set by controls: 0 for no effect and ±100 for the full control effect
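Whole-lifecycle infectious HCVcc-Cre system; cells 1,000/well, compound then virus (~0.5 moi) added 4 h after plating, 44 h culture. Luciferase read 15 sec following 15 min substrate incubation, room temp.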
The depositor's hits bear a star; ? = inconclusive; nt = not tested or not shown; [ ] = remark or other dose. Most compounds without a hit are left out; they make up all but 12% or so of the library. Unless noted, calls come from the whole dose curve; as a rule, active = well fitted curve in the direction sought with a large enough effect; inconclusive = small, poorly fitted or top-dose-only effect, or another doubt; inactive = no such curve, though single readings can be large; an effect the other way counts as inactive or inconclusive. Potency is the fitted concentration of half-maximal effect.

SMILES	NS1 inh	Pf growth 48h	AMA1 RON2 block	SARS PLP yeast	Pf growth 96h	HCV inhibitor
Cc1ccc(OCC(=O)Nc2cc(C(C)(C)C)on2)cc1C	7%	5.2µM*	-6%	1%	6%	-18%
O=S(=O)(Cc1ccccc1)Nc1ccc(S(=O)(=O)N2CCCC2)cc1	?	2.3µM*	-10%	0%	5%	3%
O=C(NCC(c1ccco1)N1CCCC1)c1ccccc1F (stereo unspecified)	0%	4%	12%	-2%	nt	1%
Cc1ccc(CN2C(=O)C(C)Nc3ncnc(N4CCOCC4)c32)cc1 (stereo unspecified)	nt	10µM*	16%	3%	12µM*	10%
COc1cc(NC(=O)c2cccc(C)c2)c(OC)cc1NC(=O)CN1CCCCC1	1%	-25%	-28%	-1%	20%	?
Nc1ccc(S(=O)(=O)NNC(=O)C(=O)NNc2ccccn2)cc1	-12%	-16%	45%	2%	6%	-3%
Cc1c(C(=O)O)oc2ccc(S(=O)(=O)NCc3ccc4c(c3)OCO4)cc12	11%	0%	5%	-1%	5.9µM*	19%
CCCCc1ccc(NC(=S)NCc2ccc(OC)cc2)cc1	-10%	-1%	51%	0%	30%	?
O=[N+]([O-])c1cc(C2Nc3cccc4cccc(c34)N2)ccc1Cl	21%	2.9µM*	-25%	-1%	-12%	?
COc1ccccc1N1CCN(C(=O)C(=O)c2cccc([N+](=O)[O-])c2)CC1	nt	nt	-12%	nt	nt	nt
CCc1sc(C(=O)Nc2nc(-c3ccccn3)cs2)cc1C	nt	nt	-36%	-22%	nt	18µM*
COC(=O)[C@H](Cc1ccccc1)NC(=O)c1cc(COc2c(F)cccc2F)on1	10%	41%	0%	-25%	12µM*	10%
COCCN(C(=O)c1ccc(OC2CCN(S(=O)(=O)N(C)C)CC2)cc1)C(C)C	-14%	-7%	4%	-3%	?	-14%
CC(=O)c1ccc(OC(=O)c2nc(-c3ccccc3)oc2C)cc1	0%	37%	-28%	-2%	46%	1%
Cc1cccc(NC(=O)CCCn2cc([N+](=O)[O-])cn2)n1	nt	-1%	14%	-5%	63%	3%
O=C(COC(=O)c1cccc(Br)c1)NCC1CCCO1 (stereo unspecified)	nt	nt	0%	-6%	nt	?
O=S(=O)(NCc1ccccc1F)c1cccc(S(=O)(=O)N2CCOCC2)c1	1%	8.3µM*	-2%	0%	63%	18%
CN(c1ccc(OCCOc2ccccc2Cl)cc1)S(=O)(=O)c1ccccc1	nt	nt	-3%[11.6 µM]	6%	nt	?
Cc1c(C(=O)NCc2ccccc2CN2CCCC2)oc2c(F)cccc12	nt	13µM*	-11%	-38%	?	-15%
O=C(NC1CCCc2ccccc21)c1n[nH]c(=O)c2ccccc12 (stereo unspecified)	9%	?	5%	0%	?	22µM*
Cc1ccc(Cn2nnnc2CN2CCC(NC(=O)c3ccc(Br)cc3)CC2)cc1	4%	3.7µM*	-7%	7%	?	-10%
O=S(=O)(c1ccccc1)[C@@]1(c2ccc(Br)cc2)C[C@@H]2ON=C(c3cccc(Br)c3)[C@@H]2C1	nt	9.3µM*	-1%	-2%	?	12%
CCN(C[C@H]1N[C@@](CC)(C(=O)OC)[C@H]2C(=O)N(C)C(=O)[C@@H]12)S(=O)(=O)c1ccc(F)cc1	nt	nt	6%	-1%	nt	?
CC1=C(C(=O)OCc2ccccc2)C(c2ccc3ccccc3c2)NC(=O)N1CCCCCC(=O)O (stereo unspecified)	3%	?	-3%	-1%	10µM*	1%[8.37 µM]
Cc1cccc(OCCCCCn2ccnc2)c1C	-148%	?	-18%	-3%	?	?
SMILES	NS1 inh	Pf growth 48h	AMA1 RON2 block	SARS PLP yeast	Pf growth 96h	HCV inhibitor
Cc1cc(C(=O)OCC(N)=O)c(C)n1-c1ccccc1	nt	?	-9%	0%	2.1µM*	0%
COc1ccc(-n2c(SCC(=O)Nc3nccs3)nc3sc4c(c3c2=O)CCN(C)C4)cc1	?	?	-6%	-5%	?	-4%
Cc1cc(Cl)ccc1NC(=O)CSc1n[nH]c(N)n1	nt	-1%	4%	4%	26%	1%
CC(C)c1ccc(S(=O)(=O)NC2CCS(=O)(=O)C2)cc1 (stereo unspecified)	nt	7%	0%	1%	34%	-6%
COc1ccc(Br)c(Cn2c(C)c(C(=O)NCc3ccc(F)cc3)sc2=O)c1	nt	nt	-11%	nt	nt	nt
O=C(O)c1ccc(O)c2ncccc12	nt	?	nt	-3%	?	nt
CNCCCCOc1ccccc1-c1ccccc1	-3%	-15%	?	0%	16%	13µM*
N/C(=N\OC(=O)C(c1ccccc1)c1ccccc1)c1ccccn1	-9%	13µM*	68%	-10%	15%	-17%
CCc1c(C)[nH]c2ccccc2c1=O	-40%	1.7µM*	0%	?	102%	-23%
CCC(NS(=O)(=O)c1ccc(OC)cc1)C(=O)NCCc1ccccc1 (stereo unspecified)	-5%	?	13%	1%	?	-11%
Cc1ccc(-c2nnn(CC(=O)N(Cc3cccs3)C(C(=O)NC3CCCC3)c3ccncc3)n2)cc1 (stereo unspecified)	-20%[9.22 µM]	5.9µM*	-7%	22%	?	?
CC(c1ccco1)N(C(=O)c1cccc(Br)c1)c1ccccn1 (stereo unspecified)	-9%	-13%	-10%	-1%	-13%	-14%
Fc1ccc(Nc2c3c(nc4ccccc24)CCC3)cc1	-1%	?	-8%	1%	-3%	14µM*
CC1Cc2ccccc2N1C(=O)COC(=O)c1c2c(nc3ccccc13)CCCCC2 (stereo unspecified)	-3%	?	-25%	-33%	13µM*	?
Cc1cc2oc(=O)cc(CN3CCN(S(=O)(=O)c4ccc5c(c4)OCCO5)CC3)c2cc1C	2%	?	1%	-1%	?	7.1µM*
CCN(C(=O)N1CCOCC1)c1ccccc1C	14%	0%	8%	-5%	6.6µM*	22%
COC(=O)c1cc(C)ccc1OCc1ccc([N+](=O)[O-])cc1	-6%	40%	-18%	1%	34%	3%
